# Screen size: about 320,000 compounds; about 2,100 (0.66%) were called active. Another 53% or so got no clear call; they are omitted. The call rests on the fitted dose curve; in most records, active means well fitted inhibition curve with a large enough effect in the signal ratio, with a control signal flat (not every such curve was filed as active); inconclusive means small, poorly fitted or top-dose-only effect, or effect the other way, or a change in a side signal; inactive means flat fitted curve, though single readings scatter; the % refers to the signal ratio. This excerpt belongs to a sample that is enriched for actives.
# Assay: qHTS Assay for Lipid Storage Modulators in Drosophila S3 Cells;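 on cell number change: cells counted by Cell Tracker Red CMTPX staining in the red channel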; on lipid storage change, negative = inhibition: on the % scale 0 is the no-effect control and ±100 the full control effect
# Settings: BODIPY lipid droplet fluorescence, 18-24 h, cells fed with added oleic acid; cell number change: measured here: cell count max response; series mostly up to 46.1 µM
# Summary of the method: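 Laser-scanning cytometry quantifies lipid droplet accumulation (500–530 nm total intensity; droplet/cell object ratio) in oleic acid-fed (400 uM added) Drosophila S3 cells treated with a concentration series. 20 uM Triacsin C defined 100% inhibition.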
# Potency means the concentration at half of the fitted maximal effect.
SMILES,Potency,cell number change,"lipid storage change, negative = inhibition"
NS(=O)(=O)c1ccc(CNc2ncnc3sccc23)cc1,inactive,-15.1%,
Cc1ccc(NC(=O)OCc2cc(-c3ccccc3)on2)cc1,inactive,4.96%,
Cc1cc(Cl)c2oc(C(=O)N(C)CCc3cnn(C)c3)c(C)c2c1,inactive,-0.298%,
CN(C)S(=O)(=O)c1ccc(N2CCCC2)c(C(=O)Nc2ccc(C(N)=O)cc2)c1,inactive,,
CN1CCN(NC(=O)Nc2cc(Cl)cc(Cl)c2)CC1,4.61 µM (active),,
COCc1cc(C)nc(SCC(=O)Nc2ccccc2N2CCOCC2)c1C#N,13 µM (active),-22.4%,
CC(=O)Oc1ccc(C(=O)Nc2ccc(S(=O)(=O)N3CCOCC3)cc2)cc1,inactive,-28%,
Cc1sc2ncnc(SCC(=O)Nc3ccc(CN4CCCC4)cc3)c2c1C,inactive,13.1%,
COc1ccc(-c2nc(CSCC(=O)N3CCC(C(N)=O)CC3)c(C)o2)cc1OC,inactive,-1.8%,
O=C(CCc1nnc2n(Cc3ccc(Cl)cc3)c(=O)c3ccccc3n12)NCCCN1CCOCC1,inactive,,
Cc1ccc(-c2csc3ncnc(N4CCN(c5ccccc5O)CC4)c23)cc1,inactive,7.78%,
Cc1cc(C)n(C(=O)CCCC(=O)n2nc(C)cc2C)n1,inactive,-1.02%,
COc1ccc(C(=O)CCN2CCCC(C)C2)cc1 (stereo not given),11.6 µM (active),-14.2%,
COc1cc([N+](=O)[O-])ccc1N1C(=O)C2C3C=CC(C4CC34)C2C1=O (stereo not given),inactive,-23.6%,
CN(C)S(=O)(=O)N1CCN(S(=O)(=O)N2CCOCC2)CC1,inactive,6.09%,
O=C(c1ccccc1)c1ccc(COC(=O)c2cnccn2)cc1,inactive,,
O=C(c1ccc(CS(=O)c2cccc(Cl)c2)o1)N1CCCCCC1 (stereo not given),inactive,-0.885%,
CCc1cccc(CC)c1NC(=O)C1SC(=Nc2ccccc2C)C(c2nc3ccccc3s2)=C1N (stereo not given),inactive,,
CCN(CC)c1ccc(/C=N/NC(=S)NCc2ccccc2)c(O)c1,11.6 µM (active),-19.6%,
Cc1ccc(-n2nc3c(c2NC(=O)C2CCCC2)CS(=O)(=O)C3)cc1,inactive,-12.8%,

SMILES,Potency,cell number change,"lipid storage change, negative = inhibition"
COc1ccccc1-c1nnc(SCC(=O)Nc2ccc(S(N)(=O)=O)cc2)n1N,inactive,6.66%,
CCOc1ccccc1CNC(=O)CCC(=O)N1Cc2ccccc2Oc2ncccc21,inactive,-10.6%,
COc1ccc([C@H]2CC(=O)C=C(c3ccc(C)c(F)c3)C2)cc1,inactive,-9.27%,
O=C(NC(Nc1nc2ccc([N+](=O)[O-])cc2s1)(C(F)(F)F)C(F)(F)F)c1cccnc1,inactive,-11%,
CC(C)CNC(=O)C1CC(=O)OC12CCCCC2 (stereo not given),inactive,,
C[C@@H]1CC[C@H](O)/C=C/C(=O)O[C@H](C)CC[C@H](O)/C=C/C(=O)O1,5.8 µM (active),-1.52%,
O=C(Nc1nnc(-c2ccccc2)s1)c1cccc(S(=O)(=O)N2CCOCC2)c1,inactive,-9.5%,
Cc1onc(-c2ccccc2Cl)c1C(=O)NCc1ccc(N2CCCC2=O)cc1,inactive,-1.75%,
O=C(NCCCN1CCCCC1)C1CCN(S(=O)(=O)N2CCC3(CC2)OCCO3)CC1,inactive,-12.2%,
Cn1c(=O)c2c(nc(SCC(=O)N3CCCCCC3)n2C)n(C)c1=O,inactive,8.11%,
COc1cc(/C=C(/C(=O)c2cccs2)c2nc3ccccc3[nH]2)ccc1O,inactive,-19%,
CCOc1ccccc1N1C(=O)c2ccc(C(=O)O)cc2C1=O,4.61 µM (active),-1.3%,
Cc1cc(F)c(F)c(C(=O)N2C(C)CCCC2C)c1Cl (stereo not given),inactive,0.056%,
O=C(CSc1nc2ccccc2[nH]1)N1CCCCC1,inactive,1.09%,
CCN1C(=O)[C@@H]2[C@@H](c3ccc(-c4ccc(F)cc4)cc3)N3CCC[C@@]3(C(=O)OC)[C@@H]2C1=O,inactive,-18.3%,
CN1CCN(c2nc3ccccn3c(=O)c2C=O)CC1,inactive,25%,
Cc1cc(NC(=O)CSCC(=O)Nc2nc3ccc(F)cc3s2)no1,11.6 µM (active),9.73%,
O=C(C1CCN(Cc2cccs2)CC1)N1CCN(Cc2ccc3c(c2)OCO3)CC1,inactive,20.4%,
CCOc1cc(C(c2c(C)[nH][nH]c2=O)c2c(C)[nH][nH]c2=O)ccc1OS(=O)(=O)c1ccc(C)cc1,inactive,16%,
Cc1ccc(/C=N/NC(=O)c2nnn(-c3nonc3N)c2C)o1,inactive,-13.6%,

SMILES,Potency,cell number change,"lipid storage change, negative = inhibition"
C=CCn1c(SC(C)CC)nc(O)cc1=O (stereo not given),inactive,,
CCc1c(O)nc(SCC(=O)Nc2ccccc2OC)n(-c2ccccc2C)c1=O,inactive,,
Cc1ccc(NC(=O)CCc2c(C)nn(-c3ccc(N4CCCCC4)nn3)c2C)cc1,inactive,,
Nc1nc(/C=C/c2cccnc2)nc(-c2ccccc2O)n1,inactive,-9.25%,
Oc1[nH]c2ccccc2c1N=Nc1c(F)c(F)c(C(F)(F)F)c(F)c1F,inactive,14.6%,
Cc1nnc(NC(=O)c2ccccc2Br)s1,inactive,8.15%,
CCOc1ccccc1N1C(=O)c2ccc(C(=O)Nc3cccnc3)cc2C1=O,inactive,,
O=C(CCNC(=O)c1ccccc1Cl)Nc1nc2ccccc2s1,inactive,9.97%,
CCCCN(CC)C(=O)c1oc2ccc(S(=O)(=O)N3CCCC3)cc2c1C,11.6 µM (active),-20.1%,
CCOC(=O)C1=C(C)NC(C)=C(C(=O)OCC)C1C(=O)OCC(=O)NC1(C#N)CCCCC1,,,18.2% [at 0.0737 µM] (inactive)
Cc1ccccc1-n1c(Cn2c(=O)sc3ccccc32)nnc1SCC(=O)N1CCOCC1,inactive,-4.41%,
O=C(Nc1ccc(F)cc1)N1CCCN(c2ccc(C(F)(F)F)cn2)CC1,inactive,-1.28%,
O=C(NCCC1CCCCN1S(=O)(=O)c1ccccc1)C(=O)NC1CCCC1 (stereo not given),inactive,-1.87%,
CC(C)NC(=O)CN(Cc1ccc2c(c1)OCO2)C(=O)CCC(=O)Nc1ccccn1,18.4 µM (active),0.42%,
Cc1cccc(NC(=O)CSc2nnc(CNC(=O)c3ccco3)o2)c1,inactive,-11.3%,
Cc1nc([N+](=O)[O-])cn1-c1ccc(N)cc1,inactive,-2.93%,
Clc1ccc(OCCCc2nc(-c3cccnc3)no2)c(Cl)c1,14.6 µM (active),-29.5%,
O=C(NCc1ccc(F)cc1)C1CC(=O)N(CCc2ccccc2)C1 (stereo not given),inactive,15.8%,

# Reference: PubChem BioAssay AID2685 (National Center for Advancing Translational Sciences (NCATS), 2010)
